# Source: PubChem BioAssay (Tox21)
# Where “and” joins values, the source holds several entries; their conditions need not be identical. Equal values may be shown once. Inconclusive results are not listed. Where a call stands in place of a potency, no number is given. Where a structure was tested more than once in an assay, its records may differ in their call. Calls of active or inactive are those of the source. Unless noted, calls follow the shape of the dose curve; as a rule, active = well fitted curve in the direction sought with a large enough effect in the repeat runs; inconclusive = weak or mixed curves; inactive = no such curve, though single readings can be large; an effect the other way counts as inactive or inconclusive.
# Key:
# [1] = qHTS assay for small molecules that induce genotoxicity in human embryonic kidney cells expressing luciferase-tagged ATAD5 (AID 651632); also: nearly all actives have a fitted effect of over 15% in size
# Summary of the method: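 Reporter cells (HEK293T) express luciferase-tagged ATAD5, a protein that accumulates after DNA damage. Treat 16 hr at 37C/5% CO2, add Amplite, wait 30 min at RT, and read luminescence.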
# [2] = qHTS assay for small molecule agonists of the p53 signaling pathway - cell viability (AID 651633; calls by dose curve; also: series mostly up to about 83 µM; nearly all actives have a fitted effect of over 30% in size)
# Summary of the method: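 Viability counter-read: CellTiter-Glo luminescence (30 min, room temperature) in the same p53RE-bla plates. These plates had been exposed to compounds for 16 h at 37 C.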
# [3] = qHTS assay for small molecules that induce genotoxicity in human embryonic kidney cells expressing luciferase-tagged ATAD5 - cell viability (AID 651634; calls by dose curve; also: nearly all actives have a fitted effect of over 25% in size)
# Summary of the method: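 Seeding of 2,000 HEK293T ATAD5-luciferase cells per well preceded pin-tool compound transfer. Plates sat 15.5 hr at 37C under 5% CO2, then fluorescence was read after 30 min with CellTiter-Fluor.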
# [4] = qHTS assay for small molecule disruptors of the mitochondrial membrane potential - cell viability (AID 720634; calls by dose curve; also: nearly all actives have a fitted effect of over 20% in size; also: potency is read from the fitted curve at half-maximal effect)
# Summary of the method: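 Measuring cytotoxicity alongside mitochondrial potential, the screen quantified ATP by luminescence in HepG2 cells after 1 hr compound incubation and a 30 min room-temperature CellTiter-Glo step.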
# [5] = qHTS assay for small molecule disruptors of the mitochondrial membrane potential (AID 720635); also: potency is read from the fitted curve at half-maximal effect
# Summary of the method: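 Mitochondrial membrane potential tracked with Mito-MPS dye, red aggregates (ex 540/em 590 nm) against green monomers (ex 490/em 535 nm). Compound treatment 1 hr at 37C, dye 30 min in HepG2.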
# [6] = qHTS assay to test for compound auto fluorescence at 590 nm (red) in HepG2 cells (AID 720674)
# Summary of the method: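 We screened compounds on adherent HepG2 cells, incubating them for an hour at 37 C in 5% CO2 before reading emission at 590 nm under 540 nm excitation; values reflect equivalence to Rose Bengal sodium fluorescence.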
# [7] = qHTS assay to test for compound auto fluorescence at 535 nm (green) in HepG2 cells (AID 720675)
# [8] = qHTS assay to test for compound auto fluorescence at 460 nm (blue) in HEK293 cells (AID 720678)
# Summary of the method: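 Intrinsic compound fluorescence is recorded in live HEK293 cultures after overnight incubation at 37C, 5% CO2, using excitation 405 nm and emission 460 nm. Values are referenced to triamterene.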
# [9] = qHTS assay to test for compound auto fluorescence at 590 nm (red) in HEK293 cells (AID 720679)
# Summary of the method: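 Red autofluorescence, HEK293 cells: 2,000 cells/well; attach 4-5 hr 37C; add 23 nL cpd or DMSO; incubate o/n 37C 5% CO2; read Ex540/Em590; Rose Bengal sodium reference.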
# [10] = qHTS assay to test for compound auto fluorescence at 535 nm (green) in HEK293 cells (AID 720680)
# [11] = qHTS assay to test for compound auto fluorescence at 460 nm (blue) in HEK293 cell free culture (AID 720681)
# Summary of the method: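 Blue fluorescence (Ex 405/Em 460 nm, triamterene-equivalent) was read immediately after pin transfer of compound or DMSO into medium (DMEM, 10% FBS) without cells.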
# [12] = qHTS assay to test for compound auto fluorescence at 535 nm (green) in HEK293 cell free culture (AID 720682)
# Summary of the method: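 Compounds were pin-transferred into cell-free DMEM with 10% FBS, and green fluorescence was read at excitation 485 nm and emission 535 nm. Intensities were expressed as fluorescein-equivalent values.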
# [13] = qHTS assay to test for compound auto fluorescence at 590 nm (red) in HEK293 cell free culture (AID 720683)
# Summary of the method: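 Red-channel autofluorescence of compounds in culture medium (DMEM, 10% FBS), no cells, measured at 540/590 nm. Rose Bengal sodium is the reference fluorophore for equivalence.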
# [14] = qHTS assay to test for compound auto fluorescence at 590 nm (red) in HepG2 cell free culture (AID 720684)
# Summary of the method: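 Plate contents were MEM with 10% FBS plus test compound or DMSO, no cells. Fluorescence was recorded with 540 nm excitation and 590 nm emission.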
# [15] = qHTS assay to test for compound auto fluorescence at 460 nm (blue) in HepG2 cell free culture (AID 720685)
# Summary of the method: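 Compound (23 nL) or DMSO pinned into cell-free MEM with 10% FBS; blue fluorescence read at 405/460 nm excitation/emission, expressed as auto-fluorescence equivalency to triamterene.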
# [16] = qHTS assay to test for compound auto fluorescence at 460 nm (blue) in HepG2 cells (AID 720687)
# Summary of the method: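 Blue-channel autofluorescence (Ex/Em 405/460 nm, triamterene-equivalent) was measured after 1 hr compound exposure at 37 C, 5% CO2. Cells were HepG2, plated overnight at 37 C in MEM plus 10% FBS.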
# [17] = biological target: Glucocorticoid receptor (Homo sapiens) (UniProt P04150); assay: qHTS assay to identify small molecule agonists of the glucocorticoid receptor (GR) signaling pathway (AID 720691; active = well fitted activation curve with a large enough effect in the signal ratio in the repeat runs, not every such curve was filed as active; the % refers to the signal ratio)
# Summary of the method: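 Reporter read-out: fluorescence intensity following 2 h room-temperature LiveBLAzer B/G FRET substrate loading. Prior step: GR-bla HeLa cells held 4 h, then treated 18 h at 37 C.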
# [18] = biological target: Glucocorticoid receptor (Homo sapiens) (UniProt P04150); assay: qHTS assay to identify small molecule antagonists of the glucocorticoid receptor (GR) signaling pathway (AID 720692; active = well fitted inhibition curve with a large enough effect in the signal ratio in the repeat runs, not every such curve was filed as active; the % refers to the signal ratio; also: potency is read from the fitted curve at half-maximal effect)
# Summary of the method: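 Dexamethasone (5 nM final) stimulated a stably integrated GRE-beta-lactamase reporter in HeLa cells during 18 h co-incubation with compounds; signal was quantified as fluorescence intensity of B/G FRET substrate after 2 h.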
# [19] = qHTS assay to test for compound auto fluorescence at 535 nm (green) in HepG2 cell free culture (AID 720686)
# [20] = qHTS assay for small molecule agonists of the p53 signaling pathway (AID 651631; calls by dose curve; also: nearly all actives have a fitted effect of over 15% in size)
# Summary of the method: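 Readout was fluorescence from the LiveBLAzer FRET substrate, applied for 2 h at room temperature after 16 h compound exposure at 37 °C. Cells were the p53RE-bla HCT-116 line, with beta-lactamase driven by p53 response elements.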
# Sequence of Glucocorticoid receptor (Homo sapiens) (P04150 whole entry, looked up): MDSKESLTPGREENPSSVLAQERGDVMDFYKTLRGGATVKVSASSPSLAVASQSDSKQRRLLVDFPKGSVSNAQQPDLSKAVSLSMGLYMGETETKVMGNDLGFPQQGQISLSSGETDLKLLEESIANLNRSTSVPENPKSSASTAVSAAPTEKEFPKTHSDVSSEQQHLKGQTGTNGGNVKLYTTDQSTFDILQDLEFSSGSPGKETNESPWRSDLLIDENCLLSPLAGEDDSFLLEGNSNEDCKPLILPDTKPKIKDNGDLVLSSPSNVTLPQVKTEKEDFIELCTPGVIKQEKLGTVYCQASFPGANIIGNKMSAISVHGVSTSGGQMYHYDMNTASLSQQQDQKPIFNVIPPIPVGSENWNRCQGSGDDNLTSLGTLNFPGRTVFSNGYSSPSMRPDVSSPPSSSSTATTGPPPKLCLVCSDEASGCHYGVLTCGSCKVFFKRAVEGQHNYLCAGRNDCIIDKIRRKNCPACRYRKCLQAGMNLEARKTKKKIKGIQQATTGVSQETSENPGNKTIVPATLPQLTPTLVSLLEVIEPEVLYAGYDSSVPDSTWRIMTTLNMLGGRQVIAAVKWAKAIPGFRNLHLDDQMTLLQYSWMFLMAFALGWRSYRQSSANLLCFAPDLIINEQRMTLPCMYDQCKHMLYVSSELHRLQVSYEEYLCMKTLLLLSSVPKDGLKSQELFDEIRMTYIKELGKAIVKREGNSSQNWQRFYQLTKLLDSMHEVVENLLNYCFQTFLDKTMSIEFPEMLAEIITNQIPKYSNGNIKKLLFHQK
Structure (SMILES),Potency [1],Potency [2],Potency [3],Potency [4],Potency [5],outcome [6],outcome [7],outcome [8],outcome [9],outcome [10],outcome [11],outcome [12],outcome [13],outcome [14],outcome [15],outcome [16],outcome [17],Potency [18],outcome [19],Potency [20]
CC(=O)/C=C/c1ccccc1,inactive,inactive,inactive,inactive,inactive,inactive,inactive,inactive,inactive,inactive,inactive,inactive,inactive,inactive,inactive,inactive,inactive,inactive,–,–
O=C(O)c1cc(Oc2ccc(C(F)(F)F)cc2Cl)ccc1[N+](=O)[O-],–,inactive,inactive,inactive,inactive,inactive,inactive,inactive,inactive,inactive,inactive,inactive,inactive,inactive,inactive,inactive,inactive,inactive,inactive,–
Oc1c(Br)cc(Br)cc1Br,–,inactive,inactive,inactive,48.7 µM (active) and 54.5 µM (active),inactive,inactive,inactive,inactive,inactive,inactive,inactive,inactive,inactive,inactive,inactive,–,–,inactive,–
OC[C@@H](O)[C@H]1O[C@@H]2O[C@H](C(Cl)(Cl)Cl)O[C@@H]2[C@H]1O,–,–,inactive,inactive,inactive,inactive,inactive,inactive,inactive,inactive,inactive,inactive,inactive,inactive,inactive,inactive,inactive,inactive,–,–
Nc1ncc([N+](=O)[O-])s1,–,inactive,inactive,inactive,–,inactive,inactive,inactive,inactive,inactive,inactive,inactive,inactive,inactive,inactive,inactive,inactive,inactive,inactive,inactive
CCOC(=O)CC(SP(=O)(OC)OC)C(=O)OCC (centres undefined),–,inactive,inactive,inactive,inactive,inactive,inactive,inactive,inactive,inactive,inactive,inactive,inactive,inactive,inactive,inactive,inactive,inactive,–,inactive
C=CC(=O)OCC(CC)CCCC (centres undefined),–,inactive,–,inactive,inactive,inactive,inactive,inactive,inactive,inactive,inactive,inactive,inactive,inactive,inactive,inactive,inactive,inactive,–,inactive
COC(=O)Nc1cccc(OC(=O)Nc2cccc(C)c2)c1,–,inactive,inactive,7.7 µM (active),2.73 µM (active) and 3.86 µM (active),inactive,inactive,inactive,inactive,inactive,inactive,inactive,inactive,inactive,inactive,inactive,inactive,inactive,–,inactive
COc1cc(-c2ccc(N)c(OC)c2)ccc1N,–,inactive,–,inactive,–,inactive,inactive,inactive,inactive,inactive,inactive,inactive,inactive,inactive,inactive,inactive,–,–,–,inactive
O=[N+]([O-])c1ccc(Cl)c(Cl)c1,inactive,inactive,inactive,inactive,inactive,inactive,inactive,inactive,inactive,inactive,inactive,inactive,inactive,inactive,inactive,inactive,inactive,inactive,–,–
Cc1cc(O)ccc1Cl,–,inactive,inactive,inactive,10.6 µM (active) and 49.4 µM (active) and 27.3 µM (active),inactive,inactive,inactive,inactive,inactive,inactive,inactive,inactive,inactive,inactive,inactive,inactive,inactive,–,inactive
O=C(O)C(Br)Br,–,inactive,inactive,inactive,inactive,inactive,inactive,inactive,inactive,inactive,inactive,inactive,inactive,inactive,inactive,inactive,inactive,inactive,–,inactive
CN1C(=O)CCS(=O)(=O)C1c1ccc(Cl)cc1 (centres undefined),inactive,–,inactive,inactive,inactive,inactive,inactive,inactive,inactive,inactive,inactive,inactive,inactive,inactive,inactive,inactive,inactive,inactive,–,–
FC(F)(F)c1ccc(Cl)cc1,–,inactive,inactive,inactive,inactive,inactive,inactive,inactive,inactive,inactive,inactive,inactive,inactive,inactive,inactive,inactive,inactive,inactive,–,inactive
CCOP(=S)(OCC)Oc1ccc([N+](=O)[O-])cc1,–,inactive,inactive,inactive,55.1 µM (active) and inactive,inactive,inactive,inactive,inactive,inactive,inactive,inactive,inactive,inactive,inactive,inactive,inactive,inactive,–,inactive
C[C@]12CC[C@H](O)CC1=CC[C@@H]1[C@@H]2CC[C@]2(C)C(=O)CC[C@@H]12,–,inactive,inactive,inactive,–,inactive,inactive,inactive,inactive,inactive,inactive,inactive,inactive,inactive,inactive,inactive,–,43.7 µM (active) and 43.6 µM (active),inactive,–
CC12CC1(C)C(=O)N(c1cc(Cl)cc(Cl)c1)C2=O (centres undefined),inactive,inactive,inactive,–,–,inactive,inactive,inactive,inactive,inactive,inactive,inactive,inactive,inactive,inactive,inactive,inactive,inactive,–,–
NNc1ccccc1,inactive,inactive,–,inactive,inactive,inactive,inactive,inactive,inactive,inactive,inactive,inactive,inactive,inactive,inactive,inactive,–,–,–,–
Cc1cccc(N)c1,–,inactive,inactive,inactive,inactive,inactive,inactive,inactive,inactive,inactive,inactive,inactive,inactive,inactive,inactive,inactive,–,–,–,–
Sc1ccccc1,–,inactive,inactive,inactive,inactive,inactive,inactive,inactive,inactive,inactive,inactive,inactive,inactive,inactive,inactive,inactive,inactive,inactive,inactive,–
CNCC(O)c1ccc(O)cc1 (centres undefined),–,inactive,inactive,inactive,inactive,inactive,inactive,inactive,inactive,inactive,inactive,inactive,inactive,inactive,inactive,inactive,inactive,inactive,–,inactive
Nc1ccc(N)cc1,–,inactive,inactive,inactive,841 nM (active) and 5.47 µM (active) and 3.86 µM (active),inactive,inactive,inactive,inactive,inactive,inactive,inactive,inactive,inactive,inactive,inactive,–,–,inactive,–
CN(C)NC(=O)CCC(=O)O,–,inactive,–,inactive,inactive,inactive,inactive,inactive,inactive,inactive,inactive,inactive,inactive,inactive,inactive,inactive,–,–,–,inactive
Oc1ccc(Cl)cc1,–,inactive,inactive,–,–,inactive,inactive,inactive,inactive,inactive,inactive,inactive,inactive,inactive,inactive,inactive,–,–,inactive,inactive
O=C(O)Cc1ccccc1,–,inactive,inactive,inactive,inactive,inactive,inactive,inactive,inactive,inactive,inactive,inactive,inactive,inactive,inactive,inactive,–,–,inactive,–
CNC(=O)O/N=C/C(C)(C)S(C)=O (centres undefined),–,inactive,inactive,inactive,inactive,inactive,inactive,inactive,inactive,inactive,inactive,inactive,inactive,inactive,inactive,inactive,inactive,inactive,–,–
O=S(=O)(O)OOS(=O)(=O)O,inactive,inactive,inactive,–,–,inactive,inactive,inactive,inactive,inactive,inactive,inactive,inactive,inactive,inactive,inactive,–,–,–,–
ClC(Cl)c1ccccc1,–,inactive,inactive,inactive,inactive,inactive,inactive,inactive,inactive,inactive,inactive,inactive,inactive,inactive,inactive,inactive,inactive,inactive,inactive,–
